Shiga inhibitor: blocks Shiga toxin action in Vero cells | inhibition, % at 38.7 µM | Vero cells, Shiga toxin protein synthesis inhibition reporter | hit rate 9.2% among 290,000 | AID 2315; in the data active means inhibition mostly above about 28%, no sharp cut-off; inactive means mostly below about 43%; further: 0% is about no effect
LmPK inhibitor: blocks Leishmania mexicana pyruvate kinase activity. purified LmPK, Kinase-Glo ATP luminescence, 1 h. hit rate 0.37% among 290,000. AID 1721. Potency, µM (series often up to 57.5 µM), inactives show at the top dose activity change, negative = inhibition, usual class: inhibitors; further: potency means the concentration at half of the fitted maximal effect; on the % scale 0 is the no-effect control and ±100 the full control effect
Target sequence (Q27686 whole entry, looked up): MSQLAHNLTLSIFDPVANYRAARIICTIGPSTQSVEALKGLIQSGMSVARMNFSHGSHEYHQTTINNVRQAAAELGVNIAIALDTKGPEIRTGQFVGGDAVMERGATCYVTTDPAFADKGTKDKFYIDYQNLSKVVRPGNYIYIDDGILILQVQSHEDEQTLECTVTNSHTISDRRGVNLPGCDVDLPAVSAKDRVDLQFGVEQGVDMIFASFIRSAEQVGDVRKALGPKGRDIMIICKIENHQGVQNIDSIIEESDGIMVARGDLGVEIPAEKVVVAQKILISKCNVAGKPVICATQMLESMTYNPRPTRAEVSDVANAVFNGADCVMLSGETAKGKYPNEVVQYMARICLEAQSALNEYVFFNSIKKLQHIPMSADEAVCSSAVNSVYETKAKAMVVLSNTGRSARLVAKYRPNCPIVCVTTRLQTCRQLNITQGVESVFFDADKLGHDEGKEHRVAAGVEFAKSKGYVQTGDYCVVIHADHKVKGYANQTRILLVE
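qHTS format; LmPK 0.1 nM; substrates PEP 0.5 mM and ADP 0.1 mM. One-hour room-temperature incubation, then coupled luciferase luminescence; 0.5 nM enzyme wells mark activation.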
CHX counter: counter-screen hit for Shiga toxin inhibitors, cycloheximide; hit rate 12% among 300,000; cell reporter, cycloheximide protein synthesis inhibition counterscreen; max response, %; in the data active means max response mostly above about 13%, no sharp cut-off; inactive means mostly below about 14%; further: read at 38.3 µM for the half of the compounds with a filed dose; 0% is about no effect
Pf growth 48h: P. falciparum growth inhibition at 48 hours (one generation); P. falciparum luciferase growth in erythrocytes, 48 h; Potency, µM (series often up to 28.7 µM), inactives show at the highest dose activity change, negative = inhibition, actives largely listed as inhibitors; hit rate 5.9% among 310,000; further: potency means the concentration at half of the fitted maximal effect; on the % scale 0 is the no-effect control and ±100 the full control effect
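Compounds are pin-transferred into medium, infected erythrocytes (2% hematocrit, 0.1% parasitemia final) are added, and plates sit one parasite generation at 37 C in 5% CO2. Detection reagent is then added and luminescence measured.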
Pf growth 96h: P. falciparum growth inhibition at 96 hour, primary screen for plastid delayed-death inhibitors; P. falciparum luciferase reporter growth, 96 h; Potency, µM (series often up to 28.7 µM), for inactives: at the highest dose activity change, negative = inhibition, usual class: inhibitors; hit rate 6.9% among 320,000; AID 504834; further: potency means the concentration at half of the fitted maximal effect; on the % scale 0 is the no-effect control and ±100 the full control effect
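Parasite growth measured via integrated firefly luciferase reporter in P. falciparum. Infected erythrocytes at 2% hematocrit, 0.05% parasitemia final were treated 96 hours at 37 C under 5% CO2, and luminescence was read.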
* = called active by the depositor; ? = inconclusive; · = no result given; + = active, no number; [ ] = dose if it differs, or a comment. Shown are actives, neighbours in structure and some others; about 22% of the full set was active somewhere. Unless noted, the call rests on the fitted dose curve; in most records, active means well fitted inhibition curve with a large enough effect; inconclusive means small, poorly fitted or top-dose-only effect, or another doubt; inactive means no such curve, though single readings can be large or run the other way.

SMILES	Shiga inhibitor	LmPK inhibitor	CHX counter	Pf growth 48h	Pf growth 96h
CC(/C=C/c1ccccc1)=N\NC(=S)NC(C)C	99*	4%	82*	-23%	4.7µM*
CCOC(=O)N1CCC(NC(=O)c2ccc3c(c2)N=C(C)c2c(C)ccc(C)c2S3)CC1	-16	11%	-6	?	?
O=C(CN(c1cccc([N+](=O)[O-])c1)S(=O)(=O)c1ccccc1)NCc1cccnc1	-10	2%	-6	5%	?
Cc1cc(NC(=O)COc2ccc(C)c(C)c2)no1	65*	0%	39*	73%	?
CCOC(=O)N1CCC(NC(=O)c2cc3c(-c4ccc(OC)c(OC)c4)nn(C)c3s2)CC1	-18	-1%	10	?	9.3µM*
Cc1ccc(Cn2c(=N)c(C(=O)NCc3ccco3)cc3c(=O)n4ccccc4nc32)cc1	1	-3%	-1	4.1µM*	0%
CC(C)Nc1nc(-c2ccccc2)nc(-n2ccnc2)n1	21	-3%	13	2.3µM*	3%
CS(=O)(=O)c1ccc(C(=O)Nc2ccccc2Cl)cc1	13	6%	14	78%	-26%
CC1(C)CC(=O)C=C(NC2CCCC(O)C2)C1 (stereo not drawn)	·	·	·	?	81%
COc1ccc(C(=O)/C=C/Nc2cccc(C)n2)cc1OC	+	-10%	65*	-35%	153%
Cc1ccc2[nH]c3c(=O)n(N)c(C)nc3c2c1	38	-7%	17*	30%	5%
CCCCNC(=O)c1ccc(NS(=O)(=O)c2ccc3[nH]c(=O)[nH]c3c2)cc1	-13	-6%	-2	-10%	?
O=C(NC(=S)Nc1ccc(CN2CCOCC2)cc1)c1ccco1	34*	3%	31*	147%	93%
O=C(NC(Cc1c[nH]c2ccccc12)C(=O)O)c1ccc(Br)cc1 (stereo not drawn)	-5	-1%	-6	41%	79%
Cc1ccc(S(=O)(=O)N2CCN(C(=O)CSc3nc(N)cc(=O)[nH]3)CC2)c(C)c1	-5	0%	-4	8%	1%
O=S(=O)(Nc1cc(Br)cc2cccnc12)c1ccccc1	-12	·	-5	·	·
Cc1ccc(NC(=O)CCC(=O)NNC(=O)Nc2cccc(Cl)c2)c(C)c1	-7	8%	1	?	-82%
CSc1nc(SCC(N)=O)c2c3c(sc2n1)CN(C)CC3	-12	9%	1	3.3µM*	0.59µM*
COc1ccc(-c2cc(C(=O)NNC(=S)NC(=O)c3c(-c4ccccc4)noc3C)[nH]n2)cc1	106*	-1%	19*	?	?
CN(C(=O)C(C)(C)C)C1c2c(ccc3ccccc23)OCC1CO (stereo not drawn)	1	1%	-2	-4%	-28%
CCc1nccn1CCC(=O)NC1CCCc2c1cnn2-c1ccc(F)cc1F (stereo not drawn)	-15	-5%	-3	4%	-3%
CN(C)CCOC(=O)NCC12CC3CC(CC(C3)C1)C2	-8	-11%	6	4%	28%
CN(CC(=O)Nc1cccc(F)c1)C(=O)c1ccc(C(=O)c2ccccc2)cc1	·	·	·	?	9.3µM*
COC(=O)C1=C(CS(=O)(=O)c2cc(OC)ccc2OC)NC(=O)NC1c1ccc(O)c(OC)c1 (stereo not drawn)	0	4%	-5	16%	10µM*
C/C(=N\NC(=O)c1nnn(-c2nonc2N)c1CN1CCc2ccccc21)c1ccccc1O	1	-5%	9	?	18%
SMILES	Shiga inhibitor	LmPK inhibitor	CHX counter	Pf growth 48h	Pf growth 96h
O=C(O)c1ccc2c(c1)C(=O)N(N1C(=O)c3ccccc3C1=O)C2=O	-5	0%	10	14%	9.3µM*
Cc1oc(-c2ccccc2Cl)nc1CS(=O)CC(=O)NCc1ccc2c(c1)OCO2 (stereo not drawn)	-2	1%	-2	5%	?
Cc1cc(=O)oc2c1ccc1oc(/C(=N/O)c3ccccc3)c(C)c12	-2	6%	6	1.7µM*	·
N#CC1(c2ccccc2)CCN(S(=O)(=O)c2ccc(OC(F)(F)F)cc2)CC1	40	-6%	12	-26%	?
NC1=NC2(CCCCC2)N=C(Nc2ccc(Br)cc2)N1	-9	-3%	-5	1µM*	?
O=C(CCN1C(=O)/C(=C\c2ccccc2F)SC1=S)N1CCCCC1	-6	1%	-3	7%	?
CCOC(=O)c1cnc(SCCN2CCOCC2)nc1N	34	0%	18*	59%	15%
Cc1nc(SCC(=O)Nc2nc3ccccc3s2)n[nH]1	69*	-2%	54*	51%	?
COc1ccc(C(=O)Nc2ccc(C(=O)OCC(=O)c3ccccc3)cc2)cc1	40	-2%	19*	10%	-10%
